Source: PubChem BioAssay
Activity calls are given as the source filed them.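 Rule for the calls: active = visually confirmed hit in the image check and inhibition above 20%; inconclusive = visually confirmed hit but inhibition not above 20%; inactive = no visual hit in the image check.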

Experiment: inhibitors of E-selectin induction by TNFa, primary screen, imaging, HUVEC, immunofluorescence, MLSMR starter and 10KST1 sets (AID 487);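 for inhibition: signal is fraction of cell area covered by stained E-selectin grains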;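 for nuclei count: 100% = median nuclei count of all wells on the same plate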
Details: HUVEC TNFalpha-induced E-selectin immunofluorescence imaging, at 2 µM; inhibition: stronger effect = higher value; nuclei count: measured here: cell number, toxicity
With COC(=O)C(NC(C)=O)(Nc1ccccn1)C(F)(F)F (configuration not stated) the inhibition was -61.1% (inactive) and the nuclei count was 121%.
In the case of CCOC(=O)c1ccc2nc(NC(NC(C)=O)(C(=O)OC)C(F)(F)F)sc2c1 (configuration not stated), the inhibition was -23.9% (inactive) and the nuclei count was 130%.
In the case of Cc1nc2sc(C#N)c(N)c2c2c1CCCC2, the nuclei count was 96.3% and the inhibition was 0.2% (inactive).
For COCc1cc(=O)[nH]c(Nc2nc3ccccc3o2)n1, the nuclei count was 95.2% and the inhibition was -16% (inactive).
With Cc1c(O)c(CN2CCCCC2)cc2c3c(c(=O)oc12)CCC3 the inhibition was -1.4% (inactive) and the nuclei count was 130%.
In the case of O=C(C1CC1(c1ccccc1)c1ccccc1)N1CCOCC1 (configuration not stated), the inhibition was -60.9% (inactive) and the nuclei count was 150%.
With Cn1c(=O)[nH]c(=O)c2c1nc(N(CCO)Cc1ccccc1)n2Cc1ccccc1Cl the inhibition was -37.5% (inactive) and the nuclei count was 109%.
With CC1(C)CNC(=O)c2sc(N3CCOCC3)nc2C1 the nuclei count was 119% and the inhibition was -112% (inactive).
For CCOC(=O)CNC(=O)Nc1ccccc1C(=O)OC, the inhibition was 15.4% (inactive) and the nuclei count was 119%.
With CC(=O)C1=C(O)C(=O)N(c2ccc(C(=O)O)cc2)C1c1ccccc1 (configuration not stated) the nuclei count was 112% and the inhibition was -53.3% (inactive).
For Cn1c(=O)n(Cc2ccccc2)c(=O)c2c1nc(NCC1CCCO1)n2Cc1ccccc1 (configuration not stated), the nuclei count was 102% and the inhibition was -41.8% (inactive).
With c1ccc(CN2CCN(c3ncnc4c3[nH]c3ccccc34)CC2)cc1 the nuclei count was 137% and the inhibition was -47.4% (inactive).
With Cc1nnc2n(-c3ccccc3)c(=O)c3c4c(sc3n12)CCCC4 the nuclei count was 122% and the inhibition was -54% (inactive).
For COc1ccc2c(c1)n([O-])c1c([n+]2=O)CCC1, the nuclei count was 108% and the inhibition was -56.2% (inactive).
In the case of Cc1cc2c(c(=O)o1)C(Cc1ccccc1)C(C#N)=C(N)O2 (configuration not stated), the nuclei count was 126% and the inhibition was -45.5% (inactive).
In the case of c1ccc2c(c1)[nH]c1c(N3CCC4(CC3)OCCO4)ncnc12, the inhibition was -72.3% (inactive) and the nuclei count was 119%.
For CCOC(=O)c1ccc(N=Cc2nc(-c3ccccc3)oc2OC(C)=O)cc1, the nuclei count was 120% and the inhibition was -0.4% (inactive).
In the case of CCN1CCc2c(C#N)c(N3CCCCC3)nc(NCc3ccccc3)c2C1, the nuclei count was 112% and the inhibition was -51.6% (inactive).
For Cc1cc(C)n(C(=O)CNC(=O)C2COc3ccccc3O2)n1 (configuration not stated), the nuclei count was 124% and the inhibition was -92.7% (inactive).
For CCCCOc1ccccc1C(=O)NCCCC(=O)O, the nuclei count was 134% and the inhibition was -66.7% (inactive).
For OCCNc1ncnc2c1c(-c1ccccc1)c(-c1ccccc1)n2Cc1ccco1, the inhibition was 13.3% (inactive) and the nuclei count was 91.6%.
In the case of COc1ccc(CCn2c(=N)c(C#N)cc3c(=O)n4ccccc4nc32)cc1, the nuclei count was 105% and the inhibition was -65.9% (inactive).
With Cc1nc2ccccc2cc1O the inhibition was -67% (inactive) and the nuclei count was 103%.
With COC(=O)CNC(=O)c1c(C)cc(=O)oc1C the nuclei count was 115% and the inhibition was -34.9% (inactive).
In the case of Cc1c(NC(=O)c2ccc(=O)oc2)c(=O)n(-c2ccccc2)n1C, the inhibition was -22.2% (inactive) and the nuclei count was 119%.
In the case of Cc1ccc(C(=O)/C=C/Nc2cccc(O)c2)cc1, the nuclei count was 115% and the inhibition was -0.2% (inactive).
For CCn1nc(NC(=O)c2cccnc2)c2cc3ccccc3nc21, the nuclei count was 133% and the inhibition was -29.4% (inactive).
For Cc1ccc(/C=N/n2nnnc2N)o1, the inhibition was -8.1% (inactive) and the nuclei count was 133%.
For Cc1ccc2[nH]c3c(N4CCOCC4)ncnc3c2c1, the nuclei count was 152% and the inhibition was -12.3% (inactive).
For O=C(Nc1ccccn1)NC(C(F)(F)F)C(F)(F)F, the nuclei count was 139% and the inhibition was -56% (inactive).
For CC(=O)c1c(OCC(=O)O)ccc2c(C)cc(=O)oc12, the nuclei count was 126% and the inhibition was -27.6% (inactive).
With O=C(NC1CCS(=O)(=O)C1)c1c(NC(=O)C2COc3ccccc3O2)sc2c1CCCC2 (configuration not stated) the nuclei count was 143% and the inhibition was -35.3% (inactive).
For Cc1cc(O)c(C(C)C)cc1N=C1CSC(=O)N1, the nuclei count was 98.6% and the inhibition was -9% (inactive).
With O=C1C2ON(c3ccccc3)C(c3cccnc3)C2C(=O)N1c1ccccc1 (configuration not stated) the nuclei count was 130% and the inhibition was -28.2% (inactive).
For COc1ccccc1N=Cc1nc(-c2ccccc2)oc1OC(C)=O, the nuclei count was 132% and the inhibition was -86.5% (inactive).
With Fc1ccc(-c2cnc[nH]2)cc1 the inhibition was -88.1% (inactive) and the nuclei count was 109%.
For Nn1c(SCC(=O)Nc2ccc3c(c2)OCCO3)nnc1C(F)(F)F, the inhibition was -26.1% (inactive) and the nuclei count was 110%.
With CN(C)/C=C1\N=C(c2ccc(Cl)cc2Cl)OC1=O the nuclei count was 120% and the inhibition was -31.3% (inactive).
With CCOc1ccccc1N1CCN(c2nc3ccccc3nc2C(C#N)C(=O)OC)CC1 (configuration not stated) the nuclei count was 102% and the inhibition was -43.1% (inactive).

Experiment: DUSP6 inhibitors restoring Erk phosphorylation by chemical complementation, primary imaging in DUSP6-transfected HeLa (AID 609)
Details: HeLa MKP-3 transfected, phospho-Erk imaging KS statistic; measured here: cell density z-score; at 10 µM; cells stimulated with TPA for 15 min
In the case of COC(=O)C(NC(C)=O)(Nc1ccccn1)C(F)(F)F (configuration not stated), the z-score was 2.44.
Work on CCOC(=O)c1ccc2nc(NC(NC(C)=O)(C(=O)OC)C(F)(F)F)sc2c1 (configuration not stated) yielded a z-score of 1.37.
For Cc1nc2sc(C#N)c(N)c2c2c1CCCC2, the z-score was -2.36.
COCc1cc(=O)[nH]c(Nc2nc3ccccc3o2)n1 showed a z-score of 0.0739.
For Cc1c(O)c(CN2CCCCC2)cc2c3c(c(=O)oc12)CCC3, the z-score was 0.172.
For O=C(C1CC1(c1ccccc1)c1ccccc1)N1CCOCC1 (configuration not stated), the z-score was 0.0865.
Work on Cn1c(=O)[nH]c(=O)c2c1nc(N(CCO)Cc1ccccc1)n2Cc1ccccc1Cl yielded a z-score of 1.19.
Compound CC1(C)CNC(=O)c2sc(N3CCOCC3)nc2C1 has a z-score of -0.682.
With CCOC(=O)CNC(=O)Nc1ccccc1C(=O)OC the z-score was 0.104.
For CC(=O)C1=C(O)C(=O)N(c2ccc(C(=O)O)cc2)C1c1ccccc1 (configuration not stated), the z-score was 1.33.
For Cn1c(=O)n(Cc2ccccc2)c(=O)c2c1nc(NCC1CCCO1)n2Cc1ccccc1 (configuration not stated), the z-score was -3.11.
c1ccc(CN2CCN(c3ncnc4c3[nH]c3ccccc34)CC2)cc1 showed a z-score of 0.378.
Work on Cc1nnc2n(-c3ccccc3)c(=O)c3c4c(sc3n12)CCCC4 yielded a z-score of -1.12.
Compound COc1ccc2c(c1)n([O-])c1c([n+]2=O)CCC1 has a z-score of -0.812.
Work on Cc1cc2c(c(=O)o1)C(Cc1ccccc1)C(C#N)=C(N)O2 (configuration not stated) yielded a z-score of -1.29.
For c1ccc2c(c1)[nH]c1c(N3CCC4(CC3)OCCO4)ncnc12, the z-score was -0.995.
CCOC(=O)c1ccc(N=Cc2nc(-c3ccccc3)oc2OC(C)=O)cc1 showed a z-score of 0.0584.
For CCN1CCc2c(C#N)c(N3CCCCC3)nc(NCc3ccccc3)c2C1, the z-score was 1.27.
Work on Cc1cc(C)n(C(=O)CNC(=O)C2COc3ccccc3O2)n1 (configuration not stated) yielded a z-score of 0.273.
CCCCOc1ccccc1C(=O)NCCCC(=O)O showed a z-score of -0.714.
Work on OCCNc1ncnc2c1c(-c1ccccc1)c(-c1ccccc1)n2Cc1ccco1 yielded a z-score of -1.86.
Compound COc1ccc(CCn2c(=N)c(C#N)cc3c(=O)n4ccccc4nc32)cc1 has a z-score of 1.77.
For Cc1nc2ccccc2cc1O, the z-score was -0.53.
COC(=O)CNC(=O)c1c(C)cc(=O)oc1C gave a z-score of 0.439.
Cc1c(NC(=O)c2ccc(=O)oc2)c(=O)n(-c2ccccc2)n1C gave a z-score of -1.01.
Cc1ccc(C(=O)/C=C/Nc2cccc(O)c2)cc1 gave a z-score of -0.411.
Work on CCn1nc(NC(=O)c2cccnc2)c2cc3ccccc3nc21 yielded a z-score of 0.0666.
For Cc1ccc(/C=N/n2nnnc2N)o1, the z-score was 0.152.
In the case of Cc1ccc2[nH]c3c(N4CCOCC4)ncnc3c2c1, the z-score was -1.33.
O=C(Nc1ccccn1)NC(C(F)(F)F)C(F)(F)F gave a z-score of 0.555.
For CC(=O)c1c(OCC(=O)O)ccc2c(C)cc(=O)oc12, the z-score was -0.71.
In the case of O=C(NC1CCS(=O)(=O)C1)c1c(NC(=O)C2COc3ccccc3O2)sc2c1CCCC2 (configuration not stated), the z-score was 0.65.
In the case of Cc1cc(O)c(C(C)C)cc1N=C1CSC(=O)N1, the z-score was 0.698.
For O=C1C2ON(c3ccccc3)C(c3cccnc3)C2C(=O)N1c1ccccc1 (configuration not stated), the z-score was 0.476.
COc1ccccc1N=Cc1nc(-c2ccccc2)oc1OC(C)=O gave a z-score of 0.537.
Fc1ccc(-c2cnc[nH]2)cc1 gave a z-score of -1.11.
Compound Nn1c(SCC(=O)Nc2ccc3c(c2)OCCO3)nnc1C(F)(F)F has a z-score of 0.295.
CN(C)/C=C1\N=C(c2ccc(Cl)cc2Cl)OC1=O gave a z-score of -1.76.
In the case of CCOc1ccccc1N1CCN(c2nc3ccccc3nc2C(C#N)C(=O)OC)CC1 (configuration not stated), the z-score was -0.286.
